SKN-1 inh: inhibitors of C. elegans SKN-1; C. elegans VP596 Pgst-4::GFP/RFP ratio, acrylamide-induced, 24 h; inhibition, % at 21.8 µM; 0.49% of 360,000 active; AID 624304;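 active = interference check ratio from 0.5 to 1.5 plus GFP to RFP signal ratio inhibition reaching or exceeding a fixed threshold, cut at about 30% in these data, passing the limit was not always enough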
esBAF inh: SWI/SNF esBAF complex inhibition | mouse ES cells, Bmi1-luciferase knock-in reporter, 24 h; 100% = twice the neutral-well signal | reporter increase, % at 12.5 µM | 2% of 350,000 active; in the data active = activation above about 40%;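 note: a rise in the Bmi1 reporter signal indicates esBAF inhibition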
Vif imaging: HIV Vif inhibition. HEK293T cells, Vif self-association by quenched fluorescence, imaging, 24 h. inhibition, % at 7.49 µM. 0.35% of 340,000 active. AID 602346; in the data active = inhibition above about 50%, passing the limit was not always enough
SMARCA2 act: increases SMARCA2 function in MMTV reporter cells. MG213 cells, MMTV-luciferase reporter, dexamethasone, overnight. activation, % at 9.1 µM. 1% of 370,000 active. AID 652017; in the data active = activation above about 7.8%
NR3A LBD binder: modulators (binders) of human NR3A ligand-binding domain; Tm shift relative to glycine control, % at 25 µM; 2.5% of 340,000 active; NR3A LBD differential scanning fluorimetry, Tm shift; 0% = protein alone, 100% = glycine-bound protein;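 active = melting temperature shift of at least 10% of the positive control shift, at one fixed dose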
NadD inh: blocks S. aureus nicotinate mononucleotide adenylyltransferase | purified NadD enzyme, colorimetric absorbance read-out | inhibition, % at 20 µM | 0.78% of 360,000 active | AID 602399; in the data active = inhibition above about 26%
NadD inh conf: NadD (S. aureus) inhibition, single concentration confirmation; shares compounds with NadD inh; purified S. aureus NadD, colorimetric enzyme assay; inhibition, % at 20 µM; 13% of 2,000 active; AID 624309; in the data active = inhibition mostly above about 42%, no sharp cut-off; inactive = mostly below about 42%
Hits are given with their value; 0 = inactive; - = not tested or not shown. Sampled rows, rich in hits. Any-hit rate of the full collection: about 5.2%.

SMILES | SKN-1 inh | esBAF inh | Vif imaging | SMARCA2 act | NR3A LBD binder | NadD inh | NadD inh conf
COc1cc(NS(=O)(=O)c2ccc(NC(=S)NC(=O)c3sc4ccccc4c3Cl)cc2)ncn1 | 0 | - | 0 | 11 | 0 | 50 | 0
Cc1ccc2[nH]c(=O)c(CN(CCc3ccccc3)C(c3nnnn3Cc3ccco3)C(C)C)cc2c1 (stereo unspecified) | 0 | - | 0 | 0 | 0 | 54 | 56
Oc1ccc(C[C@H]2CN([C@@H](Cc3ccccc3)CN3CCCC3CN3C(=S)NC[C@@H]3Cc3ccccc3)C(=S)N2CCc2ccccc2)cc1 (stereo partly specified) | 0 | - | - | 0 | - | 37 | 0
Oc1ccc(C[C@H]2CN([C@@H](Cc3ccc(O)cc3)CN3CCC[C@@H]3CN3C(=S)NC[C@@H]3Cc3ccccc3)C(=S)N2CCc2ccccc2)cc1 | 0 | 0 | 0 | 0 | - | 40 | 0
NC(=S)N/N=C/c1ccc(-c2cc(Cl)ccc2Cl)o1 | 0 | 0 | 0 | 0 | 0 | 43 | 0
COc1ccc(NC(=O)N[C@@H]2CC[C@H](CCNC(=O)c3ccccc3F)O[C@H]2CO)cc1 | - | 0 | - | - | - | - | -
COc1ccc(-c2ccc3c(c2)O[C@H](CN(C)C(C)=O)[C@@H](C)CN([C@H](C)CO)S3(=O)=O)cc1 | - | 0 | - | - | - | - | -
O=C(Nc1ccc(Cl)c(Cl)c1)Nc1ccc([N+](=O)[O-])cn1 | 0 | 0 | 0 | 0 | 0 | 34 | 0
COc1cccc(OC)c1C(=O)Nc1nnc(-c2ccc(F)cc2)s1 | 0 | 0 | 0 | 0 | 0 | 0 | -
COc1ccc(/C=N/NC(=O)c2cccc([N+](=O)[O-])c2)cc1O | 0 | - | 0 | 0 | 0 | 0 | -
CCCCN(C=O)c1c(CC)nc2c(OCCC)cccn12 | 0 | 0 | 0 | 0 | - | 0 | -
NC(=S)N/N=C/c1ccc(-c2ccc([N+](=O)[O-])cc2)o1 | 0 | - | 0 | 0 | 0 | 33 | 0
C[C@H](O)C#Cc1cnc2c(c1)C(=O)N([C@H](C)CO)C[C@@H](C)[C@H](CN(C)C(=O)c1ccncc1)O2 | - | 0 | - | - | - | - | -
Cc1noc(C)c1S(=O)(=O)Nc1ccc2c(c1)CC(=O)N([C@@H](C)CO)C[C@H](C)[C@@H](CN(C)S(C)(=O)=O)O2 | - | 0 | - | - | - | - | -
O=C(Nc1cccc(F)c1)N[C@H]1CC[C@H](CCn2cc(Cc3ccccc3)nn2)O[C@@H]1CO | - | 0 | - | - | - | - | -
COc1cc(/C=C(\C#N)c2nc(-c3cc4ccccc4oc3=O)cs2)ccc1O | 0 | - | 0 | 0 | 0 | 50 | 0
NCCCC[C@@H]1NC(=O)c2cc([N+](=O)[O-])cc(I)c2SC[C@@H](C(N)=O)NC(=O)[C@H](Cc2ccc(O)cc2)NC1=O | 0 | 0 | 0 | - | 0 | 42 | 0
CCc1nn2c(N)c(/C=C3\C=Nc4ccccc43)c(=O)nc2s1 | 0 | 0 | 0 | 0 | 0 | 0 | -
Cc1ccc(-c2cnc3c(c2)C(=O)N([C@H](C)CO)C[C@@H](C)[C@@H](CN(C)C(=O)c2cccnc2)O3)cc1 | - | 0 | - | - | - | - | -
O=C(Nc1ccc2c(c1)[C@H]1C[C@H](CC(=O)N3CCc4ccccc4C3)O[C@H](CO)[C@H]1O2)c1ccc2c(c1)OCO2 | - | 0 | - | - | - | - | -
CC(C)C[C@@H](CN1CCCC1CN1C(=S)NC[C@@H]1Cc1ccc(O)cc1)N1C[C@H](Cc2ccc(O)cc2)N(CCc2ccccc2)C1=S (stereo partly specified) | 0 | 0 | 0 | 0 | 24 | 42 | 0
O=C(NCC[C@@H]1CC[C@@H](NS(=O)(=O)c2ccc(Cl)cc2)[C@H](CO)O1)c1ccccc1F | - | 0 | - | - | - | - | -
Cc1ccc(NC(=O)CN(C)Cc2nc3c(Br)cc(Br)cc3c(=O)[nH]2)cc1 | 0 | - | 0 | 0 | 0 | 29 | 0
C[C@@H]1CCCCO[C@@H](CN(C)Cc2ccncc2)[C@@H](C)CN([C@H](C)CO)C(=O)c2cc(NS(=O)(=O)c3cn(C)cn3)ccc2O1 | - | 0 | - | - | - | - | -
Cn1cnc(S(=O)(=O)N2C[C@@H](O)COC[C@@H]3O[C@H](CC(=O)NC4Cc5ccccc5C4)CC[C@H]32)c1 | - | 0 | - | - | - | - | -
